Screening results as filed in PubChem BioAssay.
The list is not random: actives were taken first. Their share in the collection is about 6.8%.
Spn MK inh – inhibitors of Streptococcus pneumoniae mevalonate kinase; purified MK, PK/LDH-coupled NADH absorbance 340 nm; inhibition, % at 10 µM; 0.48% of 65,000 active; AID 555;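 active means ranked among the strongest by inhibition in the single 10 µM screen, a fixed top-ranked set picked for dose follow-up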
Fluor 339 460 – intrinsic fluorescence of library compounds, ex339/em460 – biochemical, MLSMR library, data from DPM-DC assay, artefact control, profiling panel; AID 709; 5.5% of 65,000 active; compound autofluorescence, ex339/em460 nm, NADH buffer; active compounds read high; 1 = no-compound wells, NADH background; fluorescence fold increase at 10 µM;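 active means at 10 µM, mean starting fluorescence two-fold or more over control wells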;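 further: signal is the first read of a kinetic run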
A340 absorber – absorbance at 340 nm. compound absorbance at 340 nm, fold over control. fold change at 10 µM. 65,000 tested, under 10 active;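 active means at 10 µM dose, initial 340 nm absorbance at least 2 fold that of control wells; inactive means change under 2 fold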;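 further: initial absorbance extrapolated from kinetic A340 decline of NADH oxidation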
Spn DPM-DC inh – blocks S. pneumoniae diphosphomevalonate decarboxylase | purified DPM-DC, PK/LDH coupled NADH fluorescence | calls only at 10 µM | 0.49% of 65,000 active;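 active means the 320 compounds with the highest percent inhibition in the single-dose primary screen, excluding strongly autofluorescent ones, cut at about 32% in these data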;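 further: kinetic rate of NADH fluorescence loss reporting ADP formed by the decarboxylase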
NADH enzymes – inhibitors of enzymes used to reach an NAD/NADH endpoint | coupled PK/LDH NADH assays, four targets | IC50, µM (top dose mostly 10 µM) | 0.02% of 65,000 active | AID 774;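 active means single-dose screening hits from any of four coupled enzyme assays that gave an IC50 when retested across doses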;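 further: the DPM-DC format reads NADH fluorescence rather than 340 nm absorbance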
PMK inhibit – blocks S. pneumoniae phosphomevalonate kinase. 0.49% of 65,000 active. inhibition, % at 10 µM. purified PMK, PK/LDH-coupled NADH absorbance 340 nm;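 active means top-ranked compounds by inhibition in the single 10 µM screen, taking a fixed number of the strongest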
Of the large screens only hits and unclear results are named; the others gave an inactive call.

COc1ccc(OC)c(-c2cc(C(=O)Nc3c(C)nn(Cc4ccccc4)c3C)no2)c1	none
Cc1oc2c(CN3CCCC3)c(O)ccc2c(=O)c1Oc1ccccc1Br	Fluor 339 460 3.9 (not shown: Spn DPM-DC inh)
CCOc1ccccc1NC1c2ccccc2C(=O)N1c1cccnc1 (stereo not given)	none
O=C(COc1ccc(S(=O)(=O)NC2CCCCC2)cc1)NCc1ccccn1	none
COCCn1cc(C(=O)N2CCC(C)CC2)c2c3ccccc3n(C)c2c1=O	Fluor 339 460 4.8 (not shown: Spn DPM-DC inh)
CCN(CC)CCNC(=O)CCn1c(=S)[nH]c2cc3c(cc2c1=O)OCO3	none
N#Cc1c(C(F)(F)F)cc(C2CC2)[nH]c1=O	Fluor 339 460 2.15 (not shown: Spn DPM-DC inh)
CCOC(=O)c1c(-c2ccccc2)[nH]c2ccc(O)cc12	Fluor 339 460 3.7 (not shown: Spn DPM-DC inh)
COC(=O)c1ccc(Cc2ccc(C(=O)OC)o2)o1	none
CC(C)n1c(=N)c(C(=O)NCCc2ccccc2)cc2c(=O)n3ccccc3nc21	Fluor 339 460 5.1 (not shown: Spn DPM-DC inh)
CC1CCN(C(c2cc3cc4c(cc3[nH]c2=O)OCO4)c2nnnn2CC2CCCO2)CC1 (stereo not given)	Fluor 339 460 3.75 (not shown: Spn DPM-DC inh)
COc1ccc(OC)c2c(C)cc(N3CCCN(C)CC3)nc12	Fluor 339 460 2.2 (not shown: Spn DPM-DC inh)
Cc1nc2c(C(=O)NCc3ccco3)cnn2c(C)c1Cc1ccc(F)cc1Cl	Fluor 339 460 3.11
Cc1cc(C)c2cc(CN(CCO)C(c3nnnn3Cc3ccc(F)cc3)C(C)C)c(=O)[nH]c2c1 (stereo not given)	none
CCOC(=O)CC(C#N)c1c[nH]c2ccccc12 (stereo not given)	none
O=S(=O)(Nc1ccc(-c2nc3cccnc3s2)cc1)c1cccs1	Fluor 339 460 2.1 (not shown: Spn DPM-DC inh)
Cn1c(=O)[nH]c2cc(Cl)cnc21	none
CC(=O)Nc1ccc(S(=O)(=O)N2CCN(c3cc(C)nc4ccccc34)CC2)cc1	none
COc1ccc(C(=O)Nc2ccc(N3CCN(c4ccc(OC)cc4)CC3)c(C#N)c2)cc1	Fluor 339 460 5.1 (not shown: Spn DPM-DC inh)
O=C(NCc1ccco1)c1c[nH]c2ccc(S(=O)(=O)N3CCOCC3)cc2c1=O	Fluor 339 460 2.1 (not shown: Spn DPM-DC inh)
O=C(c1ccccc1)C1CCc2occc2C1=O (stereo not given)	none
Cc1ccc(O)c(CC(C)C)n1	Fluor 339 460 2
Nc1nc(N)c2sc3nc4c(cc3c2n1)CCC4	Fluor 339 460 3.17, Spn DPM-DC inh active
CCOC(=O)N1CCC(NC(=O)c2cc3c(-c4ccc(OC)c(OC)c4)nn(C)c3s2)CC1	Fluor 339 460 2.4
CCC(=O)Nc1ccc(C(=O)c2ccccc2)cc1	none
N#CCCN(C1CCCCC1)S(=O)(=O)CCOc1ccccc1	none
CCS(=O)(=O)N1CCCC(C(=O)NCCCN2CCCC2=O)C1 (stereo not given)	none
O=C(CSCc1cccc(F)c1)N1CCN(c2ccccc2)CC1	PMK inhibit 25
C=CCc1ccc(OCCCCCN2CCOCC2)c(OC)c1	none
Cc1sc2nc3n(c(=O)c2c1C)CCCS3	none
CCCc1nc2oc3c(NCc4ccccn4)ncnc3c2c2c1COC(C)(C)C2	Fluor 339 460 2.7
COC(=O)c1ccc2[nH]c(C)cc(=O)c2c1	Fluor 339 460 2.3 (not shown: Spn DPM-DC inh)
COc1ccc(S(=O)(=O)NCCc2csc(C)n2)cc1C	none
Cc1cc(C)n2nc(NCc3cccc(Br)c3)nc2n1	Fluor 339 460 3.64 (not shown: Spn DPM-DC inh)
Cc1ccc(C)c(S(=O)(=O)C(C#N)c2nc3ccccc3nc2N2CCOCC2)c1 (stereo not given)	none
O=C(Cc1cn2ccsc2n1)OCc1ccccc1	none
COc1ccc(OC)c(S(=O)(=O)N(C)CC(=O)N2CCN(c3ccccc3F)CC2)c1	none
Cc1cc(C(=O)CSc2nnnn2-c2ccc(Cl)cc2)c(C)n1CC1CCCO1 (stereo not given)	Spn DPM-DC inh active
CCc1nc(NCCc2ccccn2)c2nnn(Cc3ccccc3F)c2n1	none
Oc1oc(-c2ccco2)nc1C=Nc1ccccc1	none
Cc1cc(C)n2nc(SCC(=O)NCc3ccco3)nc2n1	PMK inhibit 30.0
CCCCNC(=O)c1cc2c(=O)n3cccc(C)c3nc2n(Cc2ccccc2)c1=N	Fluor 339 460 4 (not shown: Spn DPM-DC inh)
CCOc1ccc(-c2cc(C(=O)N3CCN(C)CC3)c3ccccc3n2)cc1	Fluor 339 460 5.2 (not shown: Spn DPM-DC inh)
O=C(c1ccc2nc(N3CCCCC3)sc2c1)N1CCN(Cc2ccc3c(c2)OCO3)CC1	none
CC(C)C(=O)Nc1ccc2c(c1)C(=O)N(CCC(=O)O)C2=O	Fluor 339 460 2.3 (not shown: Spn DPM-DC inh)
CCOC(=O)C1CCCN(Cc2ccc(OC)cc2OC)C1 (stereo not given)	Spn MK inh 49.0
